# Laboratory results taken from PubChem BioAssay (Tox21).
# Several values for one entry are separate records, joined by “and”; a condition that tells them apart may be missing. Equal entries are not always repeated. Unmarked numbers belong to inactive results. Inconclusive results are not listed. Where a call stands in place of a potency, no number is given. Activity calls are given as the source filed them. Unless noted, calls come from the whole dose curve; as a rule, active = well fitted curve in the direction sought with a large enough effect in the repeat runs; inconclusive = weak or mixed curves; inactive = no such curve, though single readings can be large; an effect the other way counts as inactive or inconclusive.
# Tests used:
# [1] = target: Progesterone receptor (Homo sapiens) (UniProt P06401); test: qHTS assay to identify small molecule antagonists of the progesterone receptor (PR) signaling pathway (AID 1346795; active = well fitted inhibition curve with a large enough effect in the signal ratio in the repeat runs, not every such curve was filed as active; the % refers to the signal ratio; note: potency is the fitted concentration of half-maximal effect)
# Sequence of Progesterone receptor (Homo sapiens) (P06401 whole entry, looked up): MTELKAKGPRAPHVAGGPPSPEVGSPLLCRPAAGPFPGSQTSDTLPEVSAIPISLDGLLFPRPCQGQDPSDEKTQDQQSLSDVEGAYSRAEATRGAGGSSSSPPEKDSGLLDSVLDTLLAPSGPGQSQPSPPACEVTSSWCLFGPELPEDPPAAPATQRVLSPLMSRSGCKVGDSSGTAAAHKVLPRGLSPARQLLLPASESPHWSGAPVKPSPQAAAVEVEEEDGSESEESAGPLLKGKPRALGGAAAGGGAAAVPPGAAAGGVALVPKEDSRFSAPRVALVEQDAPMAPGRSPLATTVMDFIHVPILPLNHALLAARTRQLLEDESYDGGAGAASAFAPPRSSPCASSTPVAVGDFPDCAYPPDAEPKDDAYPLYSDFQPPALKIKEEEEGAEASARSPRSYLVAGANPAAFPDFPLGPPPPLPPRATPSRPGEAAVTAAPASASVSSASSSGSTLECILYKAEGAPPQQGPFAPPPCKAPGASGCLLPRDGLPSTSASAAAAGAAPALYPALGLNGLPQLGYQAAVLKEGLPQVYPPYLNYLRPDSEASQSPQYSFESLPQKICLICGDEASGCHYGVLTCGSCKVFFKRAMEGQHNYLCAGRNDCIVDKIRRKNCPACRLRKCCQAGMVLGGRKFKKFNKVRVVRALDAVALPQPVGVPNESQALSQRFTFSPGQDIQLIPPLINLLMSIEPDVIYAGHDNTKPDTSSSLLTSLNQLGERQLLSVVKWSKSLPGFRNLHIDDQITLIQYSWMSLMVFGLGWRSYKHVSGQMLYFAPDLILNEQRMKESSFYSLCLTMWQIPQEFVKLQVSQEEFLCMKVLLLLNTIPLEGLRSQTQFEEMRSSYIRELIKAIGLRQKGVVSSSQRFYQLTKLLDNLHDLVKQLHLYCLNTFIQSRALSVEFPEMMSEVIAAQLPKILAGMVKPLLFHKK
# Outline: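 In HEK293T cells bearing the PR-UAS-bla reporter, compound effects on promegestone-driven (1 nM) beta-lactamase expression are assessed after 16 hr using a fluorescent FRET substrate incubated 2 hr at room temperature.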
# [2] = qHTS assay to identify small molecule antagonists of the TGF-beta/Smad signaling pathway - cell viability counter screen (AID 1346824); note: nearly all actives have a fitted effect of over 50% in size; note: potency is the fitted concentration of half-maximal effect
# Outline: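 SBE-bla HEK 293T cells, incubated overnight, then compound plus 0.25 ng/mL TGF-beta1 (stock added) for 5 hr at 37 C. Viability was read in the same wells by CellTiter-Glo luminescence after 30 min at room temperature.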
# [3] = qHTS assay to identify small molecule agonists of the TGF-beta/Smad signaling pathway - cell viability counter screen (AID 1346829); note: nearly all actives have a fitted effect of over 45% in size; note: potency is the fitted concentration of half-maximal effect
# Outline: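 Here the cytotoxicity of library compounds is measured in SBE-bla HEK 293T cells treated for 5 hr, using CellTiter-Glo added to wells already read for the beta-lactamase reporter.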
# [4] = target: Thyrotropin-releasing hormone receptor (Homo sapiens) (UniProt P34981); test: qHTS assay to identify small molecule antagonists of the thyrotropin-releasing hormone receptor (TRHR) signaling pathway (AID 1346877; active = well fitted inhibition curve with a large enough effect in the repeat runs, not every such curve was filed as active; note: series mostly up to about 51 µM)
# Sequence of Thyrotropin-releasing hormone receptor (Homo sapiens) (P34981 whole entry, looked up): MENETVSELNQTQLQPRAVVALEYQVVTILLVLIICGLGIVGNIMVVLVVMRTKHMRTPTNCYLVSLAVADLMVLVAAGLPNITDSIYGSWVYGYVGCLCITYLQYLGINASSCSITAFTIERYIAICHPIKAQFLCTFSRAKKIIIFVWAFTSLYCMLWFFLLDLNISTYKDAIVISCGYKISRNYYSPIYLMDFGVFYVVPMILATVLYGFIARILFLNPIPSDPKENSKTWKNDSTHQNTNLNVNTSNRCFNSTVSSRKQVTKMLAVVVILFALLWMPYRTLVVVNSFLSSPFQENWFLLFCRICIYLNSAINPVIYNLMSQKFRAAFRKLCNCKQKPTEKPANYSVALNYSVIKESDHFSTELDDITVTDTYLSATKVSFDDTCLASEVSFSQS
# Outline: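 Cells (TRHR-HEK293) are plated and kept 18 h at 37 °C/5% CO2. A calcium-sensitive dye is added for 2 h, compound follows for 5 min at room temperature, and TRH is then given at 1 nM final.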
# [5] = target: Thyrotropin-releasing hormone receptor (Homo sapiens) (UniProt P34981); test: qHTS assay to identify small molecule agonists of the thyrotropin-releasing hormone receptor (TRHR) signaling pathway (AID 1346891; calls by dose curve; note: series mostly up to about 58 µM)
# Outline: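 Screening of agonists relied on calcium signalling in HEK293 cells expressing human TRHR: dye loading 2 h at 37 °C preceded compound addition and a 3-min fluorescence time course.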
# [6] = Human pregnane X receptor (PXR) small molecule agonists, qHTS cell viability counter screen (AID 1346977); note: nearly all actives have a fitted effect of over 50% in size; note: potency is the fitted concentration of half-maximal effect
# Outline: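 Tox21 qHTS format; PXR-Luc HepG2, 2,000/well, charcoal-stripped FBS 5%. Cpd exposure 24hr. Read: CellTiter-Fluor fluorescence, multiplexed with luciferase.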
# [7] = Caspase-3/7 induction in CHO-K1 cells by small molecules, qHTS assay (AID 1346980); note: nearly all actives have a fitted effect of over 15% in size; note: potency is the fitted concentration of half-maximal effect
# Outline: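 Wild-type CHO-K1 cells exposed to compounds for 17hr at 37 C, 5% CO2. Caspase-3/7 activity then measured by Caspase-Glo 3/7 luminescence after 30min at room temperature.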
# [8] = target: Cytochrome P450 2D6 (Homo sapiens) (UniProt P10635); test: Cytochrome P450 Family 2 Subfamily D Member 6 (CYP2D6) small molecule antagonists: luciferase reporter qHTS assay (AID 1671196); note: nearly all actives have a fitted effect of over 50% in size; note: potency is the fitted concentration of half-maximal effect
# Sequence of Cytochrome P450 2D6 (Homo sapiens) (P10635 whole entry, looked up): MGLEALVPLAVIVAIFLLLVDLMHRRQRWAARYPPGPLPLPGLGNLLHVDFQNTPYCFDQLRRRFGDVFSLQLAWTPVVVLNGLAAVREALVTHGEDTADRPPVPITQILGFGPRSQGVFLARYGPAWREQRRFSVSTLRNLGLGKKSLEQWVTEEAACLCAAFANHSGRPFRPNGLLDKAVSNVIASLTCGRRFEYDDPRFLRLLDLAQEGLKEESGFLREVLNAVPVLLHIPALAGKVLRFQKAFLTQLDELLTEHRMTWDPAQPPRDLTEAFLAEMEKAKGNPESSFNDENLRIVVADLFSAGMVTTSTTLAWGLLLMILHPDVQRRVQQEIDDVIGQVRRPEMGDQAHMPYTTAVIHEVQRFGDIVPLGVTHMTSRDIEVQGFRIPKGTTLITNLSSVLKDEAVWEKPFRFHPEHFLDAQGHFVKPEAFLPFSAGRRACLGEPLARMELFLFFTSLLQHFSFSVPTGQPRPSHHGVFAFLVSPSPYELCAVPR
# Outline: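 P450-Glo format: CYP2D6 converts a proluciferin substrate to luciferin in an NADPH-driven reaction lasting 1 h at room temperature. Light output, proportional to CYP2D6 activity, reflects interference by test chemicals.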
# [9] = target: Cytochrome P450 2C19 (Homo sapiens) (UniProt P33261); test: Cytochrome P450 Family 2 Subfamily C Member 19 (CYP2C19) small molecule antagonists: luciferase reporter qHTS assay (AID 1671197); note: nearly all actives have a fitted effect of over 65% in size; note: potency is the fitted concentration of half-maximal effect
# Sequence of Cytochrome P450 2C19 (Homo sapiens) (P33261 whole entry, looked up): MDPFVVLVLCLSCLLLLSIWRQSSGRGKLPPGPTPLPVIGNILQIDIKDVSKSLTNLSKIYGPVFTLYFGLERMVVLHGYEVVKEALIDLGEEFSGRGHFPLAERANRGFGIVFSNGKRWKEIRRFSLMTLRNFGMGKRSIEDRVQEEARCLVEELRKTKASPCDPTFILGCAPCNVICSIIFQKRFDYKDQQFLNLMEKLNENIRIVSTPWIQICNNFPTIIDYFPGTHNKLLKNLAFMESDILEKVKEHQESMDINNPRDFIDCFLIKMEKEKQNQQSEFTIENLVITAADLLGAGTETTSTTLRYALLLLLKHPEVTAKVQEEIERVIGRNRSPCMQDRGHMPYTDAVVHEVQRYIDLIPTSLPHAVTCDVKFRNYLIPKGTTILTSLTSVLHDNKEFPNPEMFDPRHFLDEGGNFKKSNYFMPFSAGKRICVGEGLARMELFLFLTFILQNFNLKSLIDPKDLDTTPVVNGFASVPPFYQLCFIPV
# Outline: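 Light output is proportional to CYP2C19 activity: proluciferin substrate is converted to luciferin, then detected by a luciferin detection reagent that also stops the 1 h, 37C NADPH-driven reaction. Ketoconazole serves as positive control.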
# [10] = target: Cytochrome P450 2C9 (Homo sapiens) (UniProt P11712); test: Cytochrome P450 Family 2 Subfamily C Member 9 (CYP2C9) small molecule antagonists: luciferase reporter qHTS assay (AID 1671198); note: nearly all actives have a fitted effect of over 50% in size; note: potency is the fitted concentration of half-maximal effect
# Sequence of Cytochrome P450 2C9 (Homo sapiens) (P11712 whole entry, looked up): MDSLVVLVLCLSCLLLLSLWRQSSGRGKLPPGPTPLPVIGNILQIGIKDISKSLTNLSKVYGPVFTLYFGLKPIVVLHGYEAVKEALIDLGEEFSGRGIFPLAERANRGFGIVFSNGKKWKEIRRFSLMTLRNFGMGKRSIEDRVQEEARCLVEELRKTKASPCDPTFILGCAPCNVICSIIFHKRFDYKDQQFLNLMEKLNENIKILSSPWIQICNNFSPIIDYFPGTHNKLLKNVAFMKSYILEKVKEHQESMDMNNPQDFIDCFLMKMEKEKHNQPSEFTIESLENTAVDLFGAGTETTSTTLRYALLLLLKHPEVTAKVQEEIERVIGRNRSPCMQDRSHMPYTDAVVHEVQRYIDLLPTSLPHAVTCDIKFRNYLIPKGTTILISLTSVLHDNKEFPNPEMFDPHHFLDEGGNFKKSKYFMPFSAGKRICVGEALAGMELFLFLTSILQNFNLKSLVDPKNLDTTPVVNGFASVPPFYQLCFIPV
# Outline: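 P450-Glo proluciferin substrate with CYP2C9 enzyme; 10 min RT preincubation, then NADPH regeneration 1 h at 37C; luciferin detection reagent 20 min RT, luminescence in relative luminescence units.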
# [11] = qHTS assay to identify small molecule antagonists of the progesterone receptor (PR) signaling pathway - cell viability counter screen (AID 1346798); note: nearly all actives have a fitted effect of over 50% in size; note: potency is the fitted concentration of half-maximal effect
# Outline: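 Following a 4 hr attachment, PR-UAS-bla HEK293T cells in charcoal-stripped FBS medium were exposed to compounds with R5020 for 16 hr; CellTiter-Glo was added and luminescence read after 30 min at room temperature.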
# [12] = qHTS assay to identify small molecule agonists of the TGF-beta/Smad signaling pathway (AID 1346859; active = well fitted activation curve with a large enough effect in the signal ratio in the repeat runs, not every such curve was filed as active; the % refers to the signal ratio; note: series mostly up to about 77 µM)
# Outline: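 Each well held 4,000 SBE-bla HEK 293T cells incubated overnight before compound addition; 5 hr later the cleavable FRET substrate went on for 2 hr at room temperature, and fluorescence was read at two emissions.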
# [13] = Caspase-3/7 induction in HepG2 cells by small molecules, qHTS assay (AID 1346978); note: nearly all actives have a fitted effect of over 15% in size; note: potency is the fitted concentration of half-maximal effect
# Outline: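 Wild-type HepG2 cells, 2,000/well, settled 5 hr at 37 C and 5% CO2, then compound-treated for 17 hr; caspase-3/7 activity read by luminescent Caspase-Glo 3/7 after 30 min at room temperature.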
# [14] = Caspase-3/7 induction in CHO-K1 cells by small molecules, qHTS cell viability counter screen (AID 1346979); note: nearly all actives have a fitted effect of over 35% in size; note: potency is the fitted concentration of half-maximal effect
# Outline: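 CellTiter-Fluor viability check, qHTS format: wild-type CHO-K1, 16hr compound treatment, 1hr reagent incubation, fluorescence read.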
# [15] = target: Nuclear receptor subfamily 1 group I member 2 (Homo sapiens) (UniProt O75469); test: Human pregnane X receptor (PXR) small molecule agonists, qHTS assay (AID 1346982); note: nearly all actives have a fitted effect of over 35% in size; note: potency is the fitted concentration of half-maximal effect
# Sequence of Nuclear receptor subfamily 1 group I member 2 (Homo sapiens) (O75469 whole entry, looked up): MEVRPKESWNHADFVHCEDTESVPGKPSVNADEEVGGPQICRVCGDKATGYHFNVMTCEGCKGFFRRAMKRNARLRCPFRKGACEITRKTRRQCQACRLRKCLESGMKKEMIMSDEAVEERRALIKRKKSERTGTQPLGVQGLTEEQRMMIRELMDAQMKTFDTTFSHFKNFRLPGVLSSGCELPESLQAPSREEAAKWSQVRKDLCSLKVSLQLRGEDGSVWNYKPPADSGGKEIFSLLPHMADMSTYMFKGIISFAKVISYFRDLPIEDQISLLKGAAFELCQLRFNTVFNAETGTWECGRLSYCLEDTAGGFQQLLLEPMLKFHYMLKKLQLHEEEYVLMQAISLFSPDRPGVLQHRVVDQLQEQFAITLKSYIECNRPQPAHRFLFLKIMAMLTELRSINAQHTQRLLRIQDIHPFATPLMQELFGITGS
# Outline: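 Agonist mode qHTS: PXR-Luc HepG2 cells plated 5 hr before DMSO-dissolved compounds were pinned in, cultured 24 hr at 37 C, 5% CO2; ONE-Glo luminescence readout.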
# [16] = qHTS assay to identify small molecule agonists of the progesterone receptor (PR) signaling pathway - cell viability counter screen (AID 1346799; calls by dose curve; note: nearly all actives have a fitted effect of over 45% in size; note: potency is the fitted concentration of half-maximal effect)
# Outline: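 Here, 3,000 PR-UAS-bla HEK293T cells per well were treated with compounds for 16 hr after a 6 hr preincubation at 37C and 5% CO2; cell viability is the CellTiter-Glo luminescence signal.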
# [17] = target: Nuclear receptor subfamily 1 group I member 2 (Rattus norvegicus) (UniProt Q9R1A7); test: Rat pregnane X receptor (rPXR) activation by small molecules, qHTS assay (AID 1346983); details: rPXR luciferase reporter cells, One-Glo luminescence, 24 h; max activation: stronger effect = higher value; note: nearly all actives have a fitted effect of over 20% in size
# Sequence of Nuclear receptor subfamily 1 group I member 2 (Rattus norvegicus) (Q9R1A7 whole entry, looked up): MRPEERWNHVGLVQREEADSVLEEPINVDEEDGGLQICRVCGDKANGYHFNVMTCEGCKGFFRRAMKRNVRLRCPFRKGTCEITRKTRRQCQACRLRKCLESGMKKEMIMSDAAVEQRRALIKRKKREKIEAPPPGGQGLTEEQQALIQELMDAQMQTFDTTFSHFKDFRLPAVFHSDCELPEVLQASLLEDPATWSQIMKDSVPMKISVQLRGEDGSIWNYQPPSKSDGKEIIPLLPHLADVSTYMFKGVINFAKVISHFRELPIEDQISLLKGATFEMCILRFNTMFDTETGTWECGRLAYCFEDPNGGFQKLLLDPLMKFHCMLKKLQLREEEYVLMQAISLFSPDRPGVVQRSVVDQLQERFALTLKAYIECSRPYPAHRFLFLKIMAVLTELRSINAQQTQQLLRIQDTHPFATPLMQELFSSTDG
# Outline: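 Cell-based rPXR activation assay: rPXR cells, 2,000 per well, rested 5hr at 37 C, then exposed to compounds in DMSO for 24 hr at 37 C. Luciferase activity read by One-Glo luminescence after 30 min at room temperature.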
# [18] = target: Nuclear receptor subfamily 1 group I member 2 (Homo sapiens) (UniProt O75469); test: CYP3A4 induction through human pregnane X receptor (PXR) by small molecules, qHTS assay (AID 1346984); note: nearly all actives have a fitted effect of over 40% in size; note: potency is the fitted concentration of half-maximal effect
# Outline: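 Steps: seed DPX-2 cells, 5 hr at 37C; pin-transfer compounds; 24 hr at 37C; add Luciferin-IPA (3uM final), 3 hr at 37C; add One-Glo, 30 min RT; read luminescence.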
# [19] = Caspase-3/7 induction in HepG2 cells by small molecules, qHTS cell viability counter screen (AID 1346981); note: nearly all actives have a fitted effect of over 30% in size; note: potency is the fitted concentration of half-maximal effect
# Outline: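 Steps: seed 2,000 HepG2 cells per well; incubate 5 hr at 37 C; pin-add compounds in DMSO; incubate 16 hr; add CellTiter-Fluor; after 1 hr at 37 C and 5% CO2, read fluorescence.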
Structure (SMILES),Potency [1],Potency [2],Potency [3],Potency [4],Potency [5],Potency [6],Potency [7],Potency [8],Potency [9],Potency [10],Potency [11],Potency [12],Potency [13],Potency [14],Potency [15],Potency [16],max activation [17] [%],Potency [18],Potency [19]
CC(C)c1cccc(C(C)C)c1N1C(=O)c2ccc(O)cc2C1=O,6.11 µM (active),inactive,inactive,inactive,inactive,inactive,inactive,31.7 µM (active),39.9 µM (active),12.6 µM (active),,,,,,,,,
C=C1C(C)(C)[C@@]2(Cl)C(Cl)[C@]1(Cl)C(Cl)(Cl)C2(Cl)Cl (stereo partly drawn),,inactive,inactive,,,,60 µM (active),31.1 µM (active),,13.9 µM (active),67.3 µM (active),inactive,inactive,60 µM (active),10.7 µM (active),,,,
CCC1(c2cnc[nH]2)Cc2ccccc2C1,,inactive,inactive,inactive,inactive,inactive,inactive,0.977 µM (active),0.977 µM (active),1.55 µM (active),inactive,inactive,inactive,inactive,inactive,inactive,,,
Cc1cccc(C)c1NC(=O)CN1CCN(CCCC(c2ccc(F)cc2)c2ccc(F)cc2)CC1,,inactive,inactive,inactive,inactive,23.7 µM (active),,2.45 µM (active),43.6 µM (active),,29.8 µM (active),inactive,,29.8 µM (active),inactive,,3.4,inactive,
CC(=O)Oc1ccc(C2(c3ccc(OC(C)=O)cc3)Oc3ccccc3NC2=O)cc1,21.1 µM (active),inactive,inactive,inactive,inactive,inactive,inactive,,,2.45 µM (active),,inactive,inactive,,,,,,inactive
COc1nccnc1CC(C)C,,inactive,inactive,inactive,inactive,inactive,inactive,inactive,inactive,inactive,inactive,inactive,inactive,inactive,,inactive,,,inactive
C1CC(COCC2CO2)CCC1COCC1CO1 (stereo not drawn),,inactive,inactive,inactive,inactive,inactive,inactive,,,,inactive,,inactive,,,inactive,,,inactive
CCCCCCCCCCCCCC[n+]1ccccc1,,54.9 µM (active),,,,8.63 µM (active),inactive,1.78 µM (active),,,54.5 µM (active),,,27.3 µM (active),8.63 µM (active),,,,27.3 µM (active)
CC(CN(C)C)CN1c2ccccc2CCc2ccccc21 (stereo not drawn),,inactive,inactive,inactive,,26.6 µM (active),inactive,3.09 µM (active),,inactive,21.1 µM (active),,inactive,,23.7 µM (active),16.8 µM (active),-1.19,8.91 µM (active),
COc1cccc(OC)c1O,,inactive,inactive,inactive,inactive,inactive,inactive,6.33 µM (active),,35.6 µM (active),inactive,inactive,inactive,inactive,inactive,inactive,,,inactive
CC(C)(c1cc(Br)c(OCCO)c(Br)c1)c1cc(Br)c(OCCO)c(Br)c1,,inactive,inactive,,,,inactive,,6.94 µM (active),4.38 µM (active),29.9 µM (active),inactive,,,4.75 µM (active),33.6 µM (active),,,
Cc1ccc(N)cc1O,,,inactive,inactive,inactive,,,3.66 µM (active),,21.8 µM (active),,,inactive,52.9 µM (active),34.4 µM (active),,,,
CC(=O)OC(OC(C)=O)c1ccc([N+](=O)[O-])o1,,,,,,49.4 µM (active),,,16.2 µM (active),,,,,15.6 µM (active),24.8 µM (active),,,,62.2 µM (active)
CCCCCCOc1ccc(O)cc1,,inactive,inactive,inactive,inactive,,inactive,79.6 µM (active),20 µM (active),39.9 µM (active),,inactive,inactive,61.1 µM (active),48.6 µM (active),inactive,,,
Cc1ccc2ccc3cccc4ccc1c2c34,,inactive,inactive,inactive,inactive,inactive,inactive,63.2 µM (active),,63.2 µM (active),,inactive,inactive,,inactive,27.3 µM (active),,,inactive
CC1=C(/C=C/C(C)=C/C=C/C(C)=C/C(=O)Nc2ccc(O)cc2)C(C)(C)CCC1,,inactive,inactive,inactive,inactive,49.8 µM (active) and 26.6 µM (active),,13.8 µM (active),41 µM (active) and 27.5 µM (active),9.17 µM (active) and 8.71 µM (active),,inactive,70.3 µM (active) and 29.8 µM (active),44.4 µM (active) and 21.1 µM (active),,,-17.3,inactive,
N#CSCSc1nc2ccccc2s1,,,,,inactive,19.3 µM (active),6.86 µM (active),10 µM (active),,31.7 µM (active),,inactive,,17.2 µM (active),7.7 µM (active),inactive,,,
CC(C)(C)CC(C)(C)c1ccccc1O,,31.1 µM (active),49.2 µM (active),,,70.8 µM (active),,,inactive,17.9 µM (active),,,48.8 µM (active),61.4 µM (active),21.8 µM (active),,,,61.4 µM (active)
C[Si](C)(C)Cl,,inactive,inactive,,,inactive,inactive,inactive,inactive,inactive,,inactive,inactive,,inactive,inactive,,,
CCCCCCOc1cc(C)c(O)c(C)c1C,,,inactive,inactive,inactive,61.9 µM (active),inactive,25.5 µM (active),2.02 µM (active),25.5 µM (active),,inactive,49.2 µM (active),,34.8 µM (active),,,,
Clc1ccccc1CN1CCc2sccc2C1,,,inactive,inactive,inactive,inactive,inactive,,,,,,inactive,,,inactive,,,inactive
Cc1oc(-c2ccccc2)nc1CCOc1ccc(C[C@H](Nc2ccccc2C(=O)c2ccccc2)C(=O)O)cc1,,inactive,inactive,,inactive,54.5 µM (active),,inactive,,20 µM (active),,,,30.6 µM (active),,27.3 µM (active),,,43.3 µM (active)
